From PubChem BioAssay AID1159580 (chemical genetic matrix, 2015)
Values joined by “and” are separate entries in the source; they are usually repeats but may differ in a detail not shown here. Identical values can stand only once. The campaign covered roughly 5,500 compounds. About 2,000 (36%) were called active. About 18% were inconclusive and are not listed. Cut-off read from the data, not from the text of the source: active = normalized growth mostly below about 0.91 (no sharp cut-off); inconclusive = no clear call, values can overlap the other calls; inactive = mostly above about 0.92. This is one part of the list.

Assay: chemical genetic growth profiling, strain panel (AID 1159580);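 note: tested at 20 µM; growth read once vehicle control cultures reached saturation at 30 °C; 1 = growth at the plate median or of vehicle wells; lower values mean less growth of the strain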
Settings: growth OD

Measured: normalized growth

COc1cc(-c2coc3cc(OCc4ccccc4)c(OC)c(O)c3c2=O)cc(O)c1OC
0.808 (active) and 1.01 (inactive): S. cerevisiae deletion strains, locus YHR030C, strain SLT2, stronger effect = lower value
active: S. cerevisiae deletion strains, locus YAL013W, strain DEP1, stronger effect = lower value 0.788 | S. cerevisiae deletion strains, locus YDL035C, strain GPR1, stronger effect = lower value 0.757 | S. cerevisiae deletion strains, locus YDL074C, strain BRE1, stronger effect = lower value 0.764 | S. cerevisiae deletion strains, locus YDL192W, strain arf1, stronger effect = lower value 0.864 | S. cerevisiae deletion strains, locus YDR162C, strain NBP2, stronger effect = lower value 0.714 | S. cerevisiae deletion strains, locus YDR318W, strain mcm21, stronger effect = lower value 0.877 | S. cerevisiae deletion strains, locus YDR502C, strain sam2, stronger effect = lower value 0.901 | S. cerevisiae deletion strains, locus YEL061C, strain CIN8, stronger effect = lower value 0.821 | S. cerevisiae deletion strains, locus YER167W, strain BCK2, stronger effect = lower value 0.879 | S. cerevisiae deletion strains, locus YGL086W, strain mad1, stronger effect = lower value 0.841 | S. cerevisiae deletion strains, locus YGL248W, strain PDE1, stronger effect = lower value 0.787 | S. cerevisiae deletion strains, locus YGR135W, strain pre9, stronger effect = lower value 0.836 | S. cerevisiae deletion strains, locus YHR129C, strain ARP1, stronger effect = lower value 0.783 | S. cerevisiae deletion strains, locus YHR200W, strain rpn10, stronger effect = lower value 0.883 | S. cerevisiae deletion strains, locus YIL066C, strain RNR3, stronger effect = lower value 0.733 | S. cerevisiae deletion strains, locus YJL187C, strain SWE1 (second series), stronger effect = lower value 0.837 | S. cerevisiae deletion strains, locus YJR043C, strain POL32, stronger effect = lower value 0.747 | S. cerevisiae deletion strains, locus YKR001C, strain vps1, stronger effect = lower value 0.88 | S. cerevisiae deletion strains, locus YLR058C, strain SHM2, stronger effect = lower value 0.863 | S. cerevisiae deletion strains, locus YLR330W, strain CHS5, stronger effect = lower value 0.827 | S. cerevisiae deletion strains, locus YLR342W, strain FKS1 (second series), stronger effect = lower value 0.785 | S. cerevisiae deletion strains, locus YLR371W, strain rom2, stronger effect = lower value 0.86 | S. cerevisiae deletion strains, locus YLR418C, strain cdc73, stronger effect = lower value 0.705 | S. cerevisiae deletion strains, locus YML016C, strain PPZ1, stronger effect = lower value 0.846 | S. cerevisiae deletion strains, locus YMR223W, strain ubp8, stronger effect = lower value 0.877 | S. cerevisiae deletion strains, locus YNL067W, strain RPL9B, stronger effect = lower value 0.829 | S. cerevisiae deletion strains, locus YNL153C, strain GIM3, stronger effect = lower value 0.843 | S. cerevisiae deletion strains, locus YNL233W, strain BNI4, stronger effect = lower value 0.796 | S. cerevisiae deletion strains, locus YNL307C, strain MCK1, stronger effect = lower value 0.844 | S. cerevisiae deletion strains, locus YNL322C, strain KRE1, stronger effect = lower value 0.823 | S. cerevisiae deletion strains, locus YOL006C, strain TOP1, stronger effect = lower value 0.449 | S. cerevisiae deletion strains, locus YOR061W, strain CKA2, stronger effect = lower value 0.848 | S. cerevisiae deletion strains, locus YOR069W, strain VPS5, stronger effect = lower value 0.834 | S. cerevisiae deletion strains, locus YPR163C, strain tif3, stronger effect = lower value 0.837 | S. cerevisiae deletion strains, locus YPR167C, strain met16, stronger effect = lower value 0.871 | S. cerevisiae deletion strains, strain wtn01, stronger effect = lower value 0.849 | S. cerevisiae strains, strain wild type, stronger effect = lower value 0.663
0.778 (active) and 1.02 (inactive): S. cerevisiae deletion strains, locus YJL095W, strain BCK1, stronger effect = lower value
inactive: S. cerevisiae deletion strains, locus YBR021W, strain FUR4, stronger effect = lower value 0.908 | S. cerevisiae deletion strains, locus YBR229C, strain ROT2, stronger effect = lower value 0.985 | S. cerevisiae deletion strains, locus YCL029C, strain bik1, stronger effect = lower value 0.962 | S. cerevisiae deletion strains, locus YDL101C, strain DUN1, stronger effect = lower value 0.918 | S. cerevisiae deletion strains, locus YDL185W, strain tfp1, stronger effect = lower value 0.968 | S. cerevisiae deletion strains, locus YDR101C, strain arx1, stronger effect = lower value 0.958 | S. cerevisiae deletion strains, locus YDR150W, strain NUM1, stronger effect = lower value 0.911 | S. cerevisiae deletion strains, locus YDR388W, stronger effect = lower value 0.954 | S. cerevisiae deletion strains, locus YER110C, stronger effect = lower value 1 | S. cerevisiae deletion strains, locus YER155C, strain BEM2, stronger effect = lower value 0.946 | S. cerevisiae deletion strains, locus YGL078C, strain dbp3, stronger effect = lower value 0.937 | S. cerevisiae deletion strains, locus YGR252W, strain gcn5, stronger effect = lower value 0.81 | S. cerevisiae deletion strains, locus YHR079C, strain IRE1 (second series), stronger effect = lower value 0.967 | S. cerevisiae deletion strains, locus YHR079C, strain IRE1, stronger effect = lower value 1.01 | S. cerevisiae deletion strains, locus YHR094C, strain hxt1, stronger effect = lower value 1 | S. cerevisiae deletion strains, locus YIL073C, strain SPO22, stronger effect = lower value 0.685 | S. cerevisiae deletion strains, locus YIL125W, strain kgd1, stronger effect = lower value 1 | S. cerevisiae deletion strains, locus YIR030C, strain dcg1, stronger effect = lower value 0.979 | S. cerevisiae deletion strains, locus YJL134W, strain LCB3, stronger effect = lower value 0.981 | S. cerevisiae deletion strains, locus YJL168C, strain set2, stronger effect = lower value 0.993 | S. cerevisiae deletion strains, locus YJR066W, strain TOR1, stronger effect = lower value 0.95 | S. cerevisiae deletion strains, locus YKL009W, strain mrt4, stronger effect = lower value 0.922 | S. cerevisiae deletion strains, locus YKL068W, stronger effect = lower value 1.02 | S. cerevisiae deletion strains, locus YKL085W, strain MDH1 (second series), stronger effect = lower value 0.996 | S. cerevisiae deletion strains, locus YKL085W, strain MDH1, stronger effect = lower value 0.996 | S. cerevisiae deletion strains, locus YLR039C, strain RIC1, stronger effect = lower value 0.86 | S. cerevisiae deletion strains, locus YLR102C, strain apc9, stronger effect = lower value 0.998 | S. cerevisiae deletion strains, locus YLR113W, strain HOG1, stronger effect = lower value 1.02 | S. cerevisiae deletion strains, locus YLR262C, strain YPT6, stronger effect = lower value 0.857 | S. cerevisiae deletion strains, locus YLR268W, strain sec22, stronger effect = lower value 0.903 | S. cerevisiae deletion strains, locus YML032C, strain rad52, stronger effect = lower value 0.956 | S. cerevisiae deletion strains, locus YML124C, strain tub3, stronger effect = lower value 0.964 | S. cerevisiae deletion strains, locus YMR078C, strain ctf18, stronger effect = lower value 1.01 | S. cerevisiae deletion strains, locus YMR263W, strain SAP30, stronger effect = lower value 0.893 | S. cerevisiae deletion strains, locus YMR307W, strain GAS1, stronger effect = lower value 0.736 | S. cerevisiae deletion strains, locus YNL183C, strain NPR1, stronger effect = lower value 0.972 | S. cerevisiae deletion strains, locus YNL250W, strain rad50, stronger effect = lower value 0.945 | S. cerevisiae deletion strains, locus YNL271C, strain bni1, stronger effect = lower value 0.979 | S. cerevisiae deletion strains, locus YNL298W, strain CLA4, stronger effect = lower value 0.989 | S. cerevisiae deletion strains, locus YNR052C, strain pop2, stronger effect = lower value 0.951 | S. cerevisiae deletion strains, locus YOL012C, strain htz1 0.39 | S. cerevisiae deletion strains, locus YOL147C, strain pex11, stronger effect = lower value 0.955 | S. cerevisiae deletion strains, locus YOR136W, strain idh2, stronger effect = lower value 0.97 | S. cerevisiae deletion strains, locus YOR144C, strain elg1, stronger effect = lower value 0.988 | S. cerevisiae deletion strains, locus YOR184W, strain ser1, stronger effect = lower value 0.896 | S. cerevisiae deletion strains, locus YOR231W, strain MKK1, stronger effect = lower value 1.02 | S. cerevisiae deletion strains, locus YOR316C, strain cot1, stronger effect = lower value 0.996 | S. cerevisiae deletion strains, locus YPL241C, strain CIN2, stronger effect = lower value 0.974 | S. cerevisiae deletion strains, locus YPL256C, strain CLN2, stronger effect = lower value 1 | S. cerevisiae deletion strains, locus YPR119W, strain clb2, stronger effect = lower value 1 | S. cerevisiae deletion strains, locus YPR141C, strain kar3, stronger effect = lower value 1.01
